Compound activity from PubChem BioAssay.
IDE exosite FP – displaces the probe from the exo-site of human IDE; P14735; purified IDE, FL-6b probe fluorescence polarization; stronger effect = lower value; z-score at 20 µM; hit rate 6.3% among 17,000; AID 1259349;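 active = z-score of -3 or lower, meaning strong loss of probe binding signal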;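 also: His-tagged human IDE residues 42-1019 made in E. coli with 30 nM FL-6b probe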
Target sequence (P14735 42-1019 limits assumed): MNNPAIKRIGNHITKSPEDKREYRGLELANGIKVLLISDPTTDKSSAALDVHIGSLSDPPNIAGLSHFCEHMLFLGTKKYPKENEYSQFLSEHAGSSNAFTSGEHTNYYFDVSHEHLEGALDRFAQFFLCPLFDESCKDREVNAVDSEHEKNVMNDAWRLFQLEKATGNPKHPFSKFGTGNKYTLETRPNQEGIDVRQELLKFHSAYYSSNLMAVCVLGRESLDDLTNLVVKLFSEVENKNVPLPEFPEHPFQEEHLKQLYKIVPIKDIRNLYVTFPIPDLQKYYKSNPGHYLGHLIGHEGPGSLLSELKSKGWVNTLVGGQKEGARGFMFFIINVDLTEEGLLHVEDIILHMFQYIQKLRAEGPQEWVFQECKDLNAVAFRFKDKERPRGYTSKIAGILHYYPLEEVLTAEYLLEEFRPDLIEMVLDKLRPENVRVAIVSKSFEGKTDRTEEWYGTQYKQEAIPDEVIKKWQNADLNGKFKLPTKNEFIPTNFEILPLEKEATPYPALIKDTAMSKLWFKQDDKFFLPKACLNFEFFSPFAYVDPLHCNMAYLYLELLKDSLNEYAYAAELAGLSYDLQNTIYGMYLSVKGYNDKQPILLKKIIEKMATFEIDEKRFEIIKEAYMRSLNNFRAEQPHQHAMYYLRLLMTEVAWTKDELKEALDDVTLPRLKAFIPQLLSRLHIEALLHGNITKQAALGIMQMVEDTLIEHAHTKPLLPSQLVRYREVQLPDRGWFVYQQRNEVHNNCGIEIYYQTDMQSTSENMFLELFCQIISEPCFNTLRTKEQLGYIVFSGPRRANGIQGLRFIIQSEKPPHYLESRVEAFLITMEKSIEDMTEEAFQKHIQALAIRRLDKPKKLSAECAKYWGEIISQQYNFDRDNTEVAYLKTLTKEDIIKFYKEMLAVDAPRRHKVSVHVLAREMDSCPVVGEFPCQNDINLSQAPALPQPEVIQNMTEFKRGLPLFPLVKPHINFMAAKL
Numbers without * were called inactive. Only a selection was taken, and hits are over-represented in it overall.

`COc1cccc(-c2ccc([C@H]3[C@@H](C#N)N(C(=O)Cc4ccccc4)[C@@H]3CO)cc2)c1` gave IDE exosite FP -3.8*.
`COC(=O)C[C@H]1CC[C@@H]2[C@@H](COc3ccc(NS(=O)(=O)c4ccc(C)cc4)cc3C(=O)N2C)O1` gave IDE exosite FP -1.98.
For N#C[C@H]1[C@@H](c2ccccc2-c2ccc(F)cc2)[C@H](CO)N1C(=O)Cc1ccccc1 the results were IDE exosite FP 4.17.
For CCS(=O)(=O)N1CC(=O)N2[C@H](CO)[C@H](c3ccc(-c4ccc(F)cc4)cc3)[C@@H]2C1 the results were IDE exosite FP 2.46.
`CS(=O)(=O)N1CC(=O)N2[C@@H](CO)[C@@H](c3ccc(Br)cc3)[C@@H]2C1` gave IDE exosite FP -1.12.
Screening COCC(=O)N1[C@H](C#N)[C@H](c2ccccc2C2=CCCC2)[C@@H]1CO returned IDE exosite FP -0.792.
Screening C/C=C/c1ccc([C@H]2[C@@H](CNC(C)C)N(C(=O)c3ccccn3)[C@H]2CO)cc1 returned IDE exosite FP 0.277.
`O=C(C1CCC1)N1CC(=O)N2[C@@H](CO)[C@@H](c3ccc(-c4ccccc4F)cc3)[C@@H]2C1` gave IDE exosite FP -5.57*.
`COc1cccc(-c2ccc([C@@H]3[C@@H](C#N)N(C(=O)c4ccccn4)[C@@H]3CO)cc2)c1` gave IDE exosite FP -4.98*.
For COc1ccccc1NC(=O)N1CCCCN2[C@H](C1)[C@H](c1ccc(-c3ccc(C)cc3)cc1)[C@@H]2CO the results were IDE exosite FP 1.16.
Screening Cc1ccccc1-c1ccc([C@H]2[C@H]3CN(C(=O)NC4CCCC4)CCCCN3[C@H]2CO)cc1 returned IDE exosite FP -5.69*.
For CCCNC(=O)N1CC(=O)N2[C@H](C1)[C@H](c1ccc(-c3cccc(C)c3)cc1)[C@@H]2CO the results were IDE exosite FP -14.2*.
`CCS(=O)(=O)N1CC(=O)N2[C@@H](CO)[C@H](c3ccc(C#CC4CC4)cc3)[C@@H]2C1` gave IDE exosite FP 4.37.
Screening COCC#Cc1ccc([C@H]2[C@@H](CO)N3CCCCN(C(=O)COC)C[C@H]23)cc1 returned IDE exosite FP 2.62.
Screening CN(C)CC(=O)N1[C@H](C#N)[C@@H](c2ccc(-c3ccccc3F)cc2)[C@H]1CO returned IDE exosite FP 0.21.
`O=C(c1ccccc1F)N1C[C@@H]2[C@H](c3ccccc31)[C@@H](CO)N2Cc1ccc2c(c1)OCO2` gave IDE exosite FP 1.36.
`C[C@@H]1CCCCO[C@H](CN(C)C(=O)Cc2ccccc2)[C@H](C)CN([C@@H](C)CO)C(=O)c2cc(NS(C)(=O)=O)ccc2O1` gave IDE exosite FP 0.77.
Cc1ccc(-c2ccc([C@H]3[C@H]4CN(C(=O)CN5CCOCC5)CC(=O)N4[C@H]3CO)cc2)cc1 was read as IDE exosite FP 0.399.
For CN(C)CC#Cc1ccc([C@H]2[C@H](CO)N3CCCCN(C(=O)CN(C)C)C[C@@H]23)cc1 the results were IDE exosite FP 3.59.
For COc1ccc2c3c([nH]c2c1)[C@@H](CO)N(Cc1ccncc1)CC31CCN(CC2CCOCC2)CC1 the results were IDE exosite FP 0.533.
`O=C(C1CC1)N1CC(=O)N2[C@H](CO)[C@@H](c3ccc(-c4ccccc4F)cc3)[C@H]2C1` gave IDE exosite FP 1.75.
For C[C@@H](O)C#Cc1ccc([C@@H]2[C@@H](CO)N3CCCCN(S(=O)(=O)c4ccccc4)C[C@@H]23)cc1 the results were IDE exosite FP 0.476.
Cc1ccccc1-c1ccc([C@@H]2[C@@H](CO)N3C(=O)CN(C(=O)Nc4ccc(F)cc4)C[C@@H]23)cc1 was read as IDE exosite FP -11.4*.
For CCS(=O)(=O)N1CCCCN2[C@H](CO)[C@@H](c3ccc(-c4ccccc4F)cc3)[C@H]2C1 the results were IDE exosite FP 1.94.
OC[C@@H]1[C@@H](c2ccc(-c3cccc(F)c3)cc2)[C@@H]2CN(Cc3cncnc3)CCCCN12 was read as IDE exosite FP 0.632.
For CN1C(=O)c2cc(NS(=O)(=O)c3cccc(F)c3)ccc2OC[C@@H]2O[C@@H](CC(=O)N3CCc4ccccc4C3)CC[C@H]21 the results were IDE exosite FP -0.562.
Cc1cccc(-c2ccc(C3[C@@H]4CN(Cc5ccccc5)C[C@H]3N4)cc2)c1 (some centres not stated) was read as IDE exosite FP -5.1*.
COc1ccccc1NC(=O)N1CC(=O)N2[C@H](C1)[C@H](c1ccc(-c3ccc(F)cc3)cc1)[C@@H]2CO was read as IDE exosite FP 2.17.
Screening COc1ccccc1NC(=O)N1C[C@@H](O)COC[C@H]2O[C@@H](CC(=O)N3CCC(Cc4ccccc4)CC3)CC[C@@H]21 returned IDE exosite FP 0.811.
Screening CCCC#Cc1ccc([C@H]2[C@H]3CN(C(=O)NCCC)CC(=O)N3[C@H]2CO)cc1 returned IDE exosite FP 2.21.
COc1cccc(C#Cc2ccc([C@@H]3[C@@H](C#N)N(C(=O)C4CC4)[C@H]3CO)cc2)c1 was read as IDE exosite FP 2.36.
For COc1cccc(C#Cc2ccc([C@H]3[C@@H](CO)N4C(=O)CN(C(=O)Cc5cccnc5)C[C@@H]34)cc2)c1 the results were IDE exosite FP -1.64.
Screening N#C[C@@H]1[C@@H](c2ccc(C#Cc3ccccc3F)cc2)[C@@H](CO)N1C(=O)C1CCCCC1 returned IDE exosite FP 2.9.
`O=C(NC[C@@H]1[C@H](c2ccccc2)[C@H](CO)N1CC1CCCC1)c1ccccc1` gave IDE exosite FP 2.45.
Screening CN1C(=O)c2cc(NS(=O)(=O)c3cccc(F)c3)ccc2OC[C@H]2O[C@H](CC(=O)N3CCc4ccccc4C3)CC[C@H]21 returned IDE exosite FP -0.888.
O=C(C1CC1)N1CC(=O)N2[C@H](C1)[C@H](c1ccc(-c3ccccc3F)cc1)[C@@H]2CO was read as IDE exosite FP -0.664.
O=C(c1cnccn1)N1CC(=O)N2[C@H](CO)[C@H](c3ccc(C#CC4CCCCC4)cc3)[C@@H]2C1 was read as IDE exosite FP 0.184.
Screening O=C1CN(S(=O)(=O)Cc2ccccc2)C[C@H]2[C@@H](c3ccc(C#Cc4cccnc4)cc3)[C@@H](CO)N12 returned IDE exosite FP -5.82*.
Screening COCC(=O)N1CC(=O)N2[C@@H](CO)[C@H](c3ccc(C#CC4CCCC4)cc3)[C@@H]2C1 returned IDE exosite FP 2.37.
O=C(C[C@H]1CC[C@@H]2[C@H](COC[C@@H](O)CN2Cc2ccc3c(c2)OCO3)O1)N1CCCCC1 was read as IDE exosite FP 0.0955.
For C[C@@H](O)C#Cc1ccc([C@@H]2[C@@H](CO)N3CCCCN(C(=O)Nc4ccccc4)C[C@H]23)cc1 the results were IDE exosite FP 3.51.
For O=C(Nc1cccc(F)c1)N1CC(=O)N2[C@H](CO)[C@H](c3ccc(-c4cccc(F)c4)cc3)[C@@H]2C1 the results were IDE exosite FP 0.936.
For CCS(=O)(=O)N1CC(=O)N2[C@H](C1)[C@@H](c1ccc(C#CCC3CCCC3)cc1)[C@@H]2CO the results were IDE exosite FP 1.18.
`COCC(=O)N1CCCCN2[C@H](CO)[C@@H](c3ccc(C#Cc4ccc(OC)cc4)cc3)[C@H]2C1` gave IDE exosite FP 1.72.
`CCC(=O)N1CC2(C1)CN(Cc1cccc(Cl)c1)[C@@H](CO)c1[nH]c3cc(OC)ccc3c12` gave IDE exosite FP -3.34*.
Screening N#Cc1cccc(-c2ccc([C@H]3[C@@H](CO)N4CCCCN(C(=O)Nc5cccc(F)c5)C[C@@H]34)cc2)c1 returned IDE exosite FP 3.83.
`CCC(=O)N1CC(=O)N2[C@H](CO)[C@H](c3ccc(-c4ccccc4F)cc3)[C@H]2C1` gave IDE exosite FP -7.42*.
N#C[C@H]1[C@H](c2ccccc2)[C@@H](CO)N1C(=O)Cc1ccccn1 was read as IDE exosite FP 2.79.
